FAS TE block = blocks the thioesterase domain of human fatty acid synthase. recombinant FAS-TE, OMFH fluorogenic substrate, fluorescence endpoint. hit rate 0.67% among 360,000. inhibition, % at 15 µM. P49327;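 active = compounds whose normalised, plate-corrected inhibition of enzyme fluorescence in the single-dose primary screen is 50% or more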;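 also: 0% = DMSO with enzyme and 100% = substrate without enzyme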
FXN GAA850 act = frataxin GAA850 promoter activation; HEK293 lucGAA850 FXN promoter luciferase reporter, 24 h; percent of 10 µM SAHA response; activation, % at 6 µM; hit rate 0.56% among 360,000;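 active = activation above the average of all compounds screened plus 3 SD, cutoff fixed separately per campaign, cut at about 7.5% in these data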;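 also: 0% = DMSO wells and 100% = 10 µM SAHA wells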
SMARCA2 act = SMARCA2 function activation, primary screen; MG213 cells, MMTV-luciferase reporter, dexamethasone, overnight; activation, % at 9.1 µM; hit rate 1% among 370,000; in the data active = activation above about 7.8%;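 also: 0% = vehicle wells and 100% = reference activator wells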
proKLK7 act = activates the human kallikrein-7 zymogen. P49862. hit rate 0.9% among 370,000. activation, % at 7 µM. AID 652039. purified proKLK7, EDANS-DABCYL substrate fluorescence; 100% is mature enzyme control, 0% vehicle;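 active = activation above the mean of all tested compounds plus 3 SD, computed per campaign excluding outliers beyond control limits, cut at about 13% in these data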
Target sequence (P49862 whole entry, looked up): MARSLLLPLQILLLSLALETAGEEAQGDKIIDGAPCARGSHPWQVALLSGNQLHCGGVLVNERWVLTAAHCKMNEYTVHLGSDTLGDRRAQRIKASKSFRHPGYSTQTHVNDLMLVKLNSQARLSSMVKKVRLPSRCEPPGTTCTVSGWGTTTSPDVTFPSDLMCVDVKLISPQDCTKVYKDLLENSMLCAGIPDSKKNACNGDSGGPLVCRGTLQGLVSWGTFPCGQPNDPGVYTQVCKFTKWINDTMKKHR
FAS-TE inh conf = confirmation of human fatty acid synthase thioesterase inhibitors; shares compounds with FAS TE block; recombinant FAS-TE, OMFH fluorogenic substrate, fluorescence; inhibition, % at 15 µM; hit rate 45% among 2,300; AID 624325;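 active = compounds inhibiting the enzyme by at least 50% at 15 µM in any one of the replicates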;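 also: 0% = enzyme with DMSO only and 100% = wells lacking enzyme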
* marks the source's active call; other numbers are inactive results; · = no result given. The list is not random: actives were taken first. Their share in the collection is about 2.9%.

SMILES	FAS TE block	FXN GAA850 act	SMARCA2 act	proKLK7 act	FAS-TE inh conf
CCOc1ccc2nc(Cl)c(C3CC(c4ccco4)=NN3S(=O)(=O)c3ccccc3)cc2c1 (stereo unspecified)	53*	2	-1	-1	24
O=C1OC(c2ccccc2)=NC12CC2c1ccc(Cl)cc1 (stereo unspecified)	90*	3	-4	0	97*
O=[N+]([O-])c1cc(-c2csc(NCCc3nc4cc(Cl)c(Cl)cc4n3CCCO)n2)ccc1Cl	75*	6	0	0	72*
Cc1cccc(COC[C@H](CC(C)C)N2CCN(C(=O)c3ccc(C(C)(C)C)cc3)CCC2=O)c1	54*	·	-3	0	45*
O=C(Nc1ccc(Cl)cc1)N1CCCN(c2ccc(C(F)(F)F)cc2[N+](=O)[O-])CC1	54*	2	-4	0	21
COc1ccc(NC(=O)CN2CCN(c3nc(-c4ccc(F)cc4)cs3)CC2)c(OC)c1	54*	1	0	0	22
CCc1ccc(S(=O)(=O)ON2C(=O)c3ccccc3C2=O)cc1	81*	-1	-2	-1	72*
O=C1NCCN1Cc1ccc(F)cc1	-6	2	-5	-1	·
O=C(O)/C(=C/c1ccc(Cl)c([N+](=O)[O-])c1)c1ccc(S(=O)(=O)N2CCCCC2)s1	56*	0	-3	-2	53*
O=C(CC(=O)N/N=C\c1ccccc1)NCCc1ccccc1	-2	2	-1	0	·
O=C(NCCOc1ccccc1F)c1cc([N+](=O)[O-])ccc1N1CCOCC1	34	-6	1	0	·
Cc1c(C=NNC(=O)c2ccc(Br)cc2)c2ccccn2c1C(=O)c1ccncc1	-4	-1	-3	0	·
CC(C)(C)C(=O)Nc1ccc(C(=O)N/N=C/c2ccccc2OC(=O)c2ccc(Cl)cc2)cc1	76*	-3	-4	0	12
Cn1c(SCc2cccc(Cl)c2)nc(C(F)(F)F)cc1=O	63*	2	0	1	62*
COc1ccc(-c2cc(C(=O)Nc3nc4ccccc4s3)c3ccccc3n2)cc1OC	82*	4	2	-25	23
CC(C)(C)NS(=O)(=O)c1ccc(NC(=O)CS(=O)(=O)Cc2ccccc2)cc1	5	0	-4	-1	·
COC(=O)c1ccc(C2c3c(oc4ccc(Cl)cc4c3=O)C(=O)N2CCN2CCOCC2)cc1 (stereo unspecified)	54*	-1	2	0	62*
COC(=O)c1cccc(NC(=O)CN2C(=O)C3CCCCC3C2=O)c1 (stereo unspecified)	-4	2	-3	0	·
CCOC(=O)[C@]12CCCC=C1N(Cc1ccc3c(c1)OCO3)C(=O)[C@H](CC(=O)NCCCCc1ccccc1)C2	19	·	-3	1	·
COc1cccc(NC(=O)CN2C(=O)CSc3ccc(S(=O)(=O)N4CCOCC4)cc32)c1	14	0	-1	0	·
N#Cc1ccc(CSc2ccc(S(=O)(=O)N3CCCC3)cn2)cc1	64*	0	0	0	64*
CC(C)OC(=O)[C@H]1[C@H](c2ccc(Cl)cc2)[C@@](C#N)(C(N)=O)[C@@H]2C=CC(C(N)=O)=CN21	59*	0	·	·	59*
CCCCOCCCNC(=O)C[C@H]1C[C@@]2(C(=O)OC)C(=C[C@H](C(C)(C)C)O[C@@H]2C)N(CCC2=CCCCC2)C1=O	·	·	-4	0	·
O=C(COC(=O)CCCN1C(=O)c2cccc3cccc(c23)C1=O)Nc1ccc(Cl)cc1	29	0	-4	-3	·
CCN(CC)CCN(Cc1cc2cc(C)cc(C)c2[nH]c1=O)C(=S)NCc1ccco1	-3	-1	-1	0	·
SMILES	FAS TE block	FXN GAA850 act	SMARCA2 act	proKLK7 act	FAS-TE inh conf
COC(=O)c1cc(C(=O)OCC(=O)NC2CCCCCCC2)cc([N+](=O)[O-])c1	70*	0	1	0	37*
COc1cccc(-n2c(CN3CCN(c4ccccc4)CC3)nc3ccc([N+](=O)[O-])cc3c2=O)c1	72*	1	2	0	31*
C=CCn1cc(C(=O)NCc2ccco2)c(=O)c2cc(S(=O)(=O)N3CCCCCC3)ccc21	61*	0	-6	0	70*
COc1ccc(-c2cc(-c3ccco3)[nH]c(=O)c2C#N)cc1	-8	1	-1	0	·
O=C(COC(=O)c1cc([N+](=O)[O-])ccc1N1CCOCC1)c1ccc(Br)cc1	63*	5	0	0	7
CCOC(=O)[C@H]1[C@H]2COc3ccc(C)cc3[C@@H]2N2C(=O)c3cc(Br)ccc3NC(=O)[C@@]12C	57*	-4	0	0	26
O=[N+]([O-])c1ccccc1C=NNc1ccccc1	24	2	7	0	·
Cc1c(C(=O)NCCc2ccccc2)oc2ccccc12	10	4	6	0	·
Cc1nc2cc(NC(=O)N3c4ccccc4CC3C)ccc2n1C (stereo unspecified)	-12	3	5	0	·
C=C[C@@H]1c2cc(C)ccc2N(S(=O)(=O)c2ccc(C)cc2)[C@H](c2ccc(OC(C)=O)cc2)C1(C#N)C#N	52*	-5	0	1	24
CCOC(=O)c1ccccc1NC(=O)CSc1ccccc1	5	0	1	0	·
O=[N+]([O-])c1cc(-c2nnc(Nc3ccc(O)cc3)c3ccccc23)ccc1N1CCOCC1	16	4	0	1	·
O=C(Cn1c(=O)c2sccc2n(Cc2cccc([N+](=O)[O-])c2)c1=O)NCCc1ccccc1	57*	-1	-2	0	63*
CCN(CC)S(=O)(=O)c1ccc(N2CCOCC2)c(NC(=O)c2ccc3ccccc3c2)c1	52*	2	2	0	22
CCn1c(=S)sc2c(=O)n(CC(=O)NC(C)CCc3ccccc3)c(C)nc21 (stereo unspecified)	79*	1	-1	0	74*
N#Cc1ccc(C(=O)OCC(=O)Nc2cccc(S(=O)(=O)N3CCCCC3)c2)cc1	16	1	-2	0	·
CC1(C)CC(=O)C(C=Nc2cccnc2)=C(O)C1	-4	2	-3	0	·
CC(C)(C)c1ccc(OCCC(=O)OCC(=O)N2c3ccccc3NC(=O)C2(C)C)cc1	56*	-1	-2	0	66*
CCc1cc(=O)oc2c(C)c(OCC(=O)N3CCCc4ccccc43)ccc12	3	2	4	-1	·
O=C(NCCCCc1ccccc1)C1CC(c2cccc([N+](=O)[O-])c2)=NO1 (stereo unspecified)	66*	1	1	0	76*
COc1ccc(CN2C(=O)CN(S(C)(=O)=O)CC2(C)C(=O)NC(C)C)cc1 (stereo unspecified)	·	·	0	0	·
CC(=O)C1=C(O)C(=O)N(CCO)C1c1ccccc1 (stereo unspecified)	-6	2	2	0	·

Screening results from PubChem BioAssay.
